Only some compounds are listed: those with a hit (about 12% of all), similar ones and a draw of the others.
G9a block – qHTS Assay for Inhibitors of Histone Lysine Methyltransferase G9a; G9a H3K9 monomethylation, AlphaScreen, 2 h; AID 504332, 2011; Potency, µM (highest dose often 102 µM), most hits filed as inhibitors; 8.8% of 350,000 active; further: nearly all actives have a fitted effect of over 75% in size
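AlphaScreen detection with an anti-monomethyl H3K9 antibody quantified product after a 2 h room-temperature reaction containing 500 nM biotinylated H3K9 peptide, 20 µM SAM and 20 nM enzyme, which had been preincubated 15 min with compound.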
BAZ2B inh – qHTS Assay for Inhibitors of BAZ2B; Bromodomain adjacent to zinc finger domain protein 2B (Homo sapiens), Q9UIF8; AlphaScreen BAZ2B-H3K14Ac peptide displacement; 4.4% of 360,000 active; Potency, µM (highest dose often 114 µM), usual class: inhibitors; further: nearly all actives have a fitted effect of over 60% in size
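Protein-peptide AlphaScreen: BAZ2B 50 nM, b-H3K14Ac 50 nM, 1x PBS pH 7.4 + 0.01% Tween-20. Preincubation 30 min RT; cpd 30 min RT (top 110 uM); beads 20 min RT, light-protected.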
Sfp PPTase inh – qHTS Assay for Inhibitors of Bacillus subtilis Sfp phosphopantetheinyl transferase (PPTase) | Biochemical Sfp PPTase activity, qHTS | Potency, µM, actives largely listed as inhibitors | AID 1490, 2009 | 3.5% of 310,000 active;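 further: the enzyme is Sfp with the accession as filed and its product quenches rhodamine fluorescence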
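After 15 min at room temperature with compound, 15 nM Sfp received 5 uM rhodamine-CoA plus 12.5 uM BHQ-2-ybbR (50 mM Hepes pH 7.6, 10 mM MgCl2). Rate came from the fluorescence difference over 30 min, ex 525/em 598 nm.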
JMJD2A Tudor inh – qHTS Assay for Inhibitors of JMJD2A-Tudor Domain; Lysine-specific demethylase 4A (Homo sapiens), O75164; AlphaScreen JMJD2A-Tudor / H3K4me3 peptide binding; Potency, µM (titrated, usually from 114 µM), hits mostly inhibitors; 4.4% of 390,000 active; AID 504339, 2011; further: nearly all actives have a fitted effect of over 50% in size
HP1b binding inh – HTS for Inhibitors of HP1-beta Chromodomain Interactions with Methylated Histone Tails; Chromobox protein homolog 1 (Homo sapiens), P83916; AlphaScreen HP1-beta / biotin-H3K9me3 peptide binding; Potency, µM (series often up to 114 µM), usual class: inhibitors; 0.56% of 390,000 active; AID 540317, 2011; further: nearly all actives have a fitted effect of over 70% in size
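Compound inhibition of the preformed complex between 50 nM HP1-beta and 50 nM biotinylated H3K9me3 peptide was read by AlphaScreen. Buffer was PBS pH 7.4 with 0.01% Tween-20. Incubations ran 30 min at room temperature, with 10 ug/mL donor/acceptor beads.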
Of the large screens only hits and unclear results are named; the others gave an inactive call; ! = not active in a repeat. The call rests on the fitted dose curve; in most records, active means well fitted curve in the direction sought with a large enough effect; inconclusive means small, poorly fitted or top-dose-only effect, or another doubt; inactive means no such curve, though single readings can be large; an effect the other way counts as inactive or inconclusive.

COc1ccc(CCNC(=O)c2nn(C)c3c2CS(=O)(=O)c2ccccc2-3)c(OC)c1	BAZ2B inh 50.1µM
Cc1ccc(C)c(NC(=S)N/N=C/C(C)c2ccccc2)c1 (centres undefined)	G9a block 35µM, BAZ2B inh inconclusive
COc1ccccc1CNC1CCN(Cc2ccccc2)CC1	G9a block inconclusive
COCCCNc1oc(COc2ccc(Cl)cc2Cl)nc1C#N	G9a block 32µM, JMJD2A Tudor inh inconclusive
CCN(C(=O)c1cnc(N2CCN(c3ncccn3)CC2)c2ccccc12)c1cccc(Cl)c1	Sfp PPTase inh 39.8µM
Cc1ccc(C)c(OCC(=O)Nc2ccccc2N2CCCC2)c1	G9a block 40µM, BAZ2B inh inconclusive, JMJD2A Tudor inh inconclusive
COc1ccc(N2CCN(C(c3ccco3)c3sc4nc(C)nn4c3O)CC2)cc1 (centres undefined)	G9a block 45µM, BAZ2B inh inconclusive
COC(=O)C1=C(C)NC(C)=C(C(=O)OCCSc2ccccc2)[C@@H]1C	none (no result: G9a block, BAZ2B inh, JMJD2A Tudor inh, HP1b binding inh)
C#CCN1C(C)=C(C(=O)OC)C(c2cccc([N+](=O)[O-])c2)C(C(=O)OCC)=C1C (centres undefined)	G9a block 11.2µM! (no result: Sfp PPTase inh)
COc1ccc(Cl)cc1NCCC(O)c1ccc(F)cc1 (centres undefined)	G9a block 35.5µM, BAZ2B inh inconclusive, JMJD2A Tudor inh inconclusive
CCn1c(C)nc2cc(S(=O)(=O)N3CCCC3)ccc21	none
C=CCn1c(SCc2csc(-c3ccc(Cl)cc3)n2)nnc1-c1ccccc1OC	G9a block 71µM
CCc1ccc(S(=O)(=O)Nc2ccc(O)c3ccccc23)cc1	BAZ2B inh inconclusive, JMJD2A Tudor inh inconclusive, HP1b binding inh inconclusive
COC(=O)c1ccc(CN(Cc2ccc(C(=O)OC)o2)C(C)(C)C)o1	BAZ2B inh inconclusive, Sfp PPTase inh inconclusive
COC(=O)c1ccc2c(c1)NC(=O)CS2	G9a block 40µM
C=CCC1(CC=C)CCCN1C(=O)CC1C(=O)NCCN1Cc1cc(OC)cc(OC)c1 (centres undefined)	G9a block inconclusive
O=C(COC(=O)c1ccccc1Br)Nc1cc(S(=O)(=O)N2CCOCC2)ccc1N1CCCC1	G9a block 14.1µM, BAZ2B inh inconclusive
O=C(O)CCC(=O)NNC(=O)c1ccc(-c2ccccc2)cc1	none
CCOC(=O)C1CCN(C(=S)NC2CCCC2)CC1	none
CCOc1cc(/C=N/N=C2/NC(=O)C(CC(=O)O)S2)ccc1OCc1ccc(Cl)cc1Cl (centres undefined)	BAZ2B inh 28.2µM, JMJD2A Tudor inh 39.8µM, HP1b binding inh 44.7µM (no result: G9a block)
CC(C)OCC(O)CCc1n[nH]c(=S)n1-c1ccccc1 (centres undefined)	G9a block 3.5µM, Sfp PPTase inh 79µM, JMJD2A Tudor inh 6.3µM
COc1cc(C(c2c(O)nc(SC)[nH]c2=O)c2c(O)nc(SC)[nH]c2=O)cc(OC)c1OC	Sfp PPTase inh inconclusive
CC(=O)Nc1ccc(S(=O)(=O)Nc2nnc(C3CCCCC3)s2)cc1	G9a block inconclusive
COc1ccc(NCC(=O)N/N=C/C(C)c2ccccc2)cc1 (centres undefined)	G9a block 28.2µM, BAZ2B inh inconclusive, JMJD2A Tudor inh inconclusive
CCOc1cc(/C=C2\C(=O)N(CCC#N)N=C2C)ccc1OCC(N)=O	G9a block 70.8µM
Cc1ccc2nc(NCCNC(=O)c3ccccc3)c(C#N)cc2c1	none (no result: G9a block)
N/C(=N\OC(=O)CCCN1C(=O)c2ccccc2C1=O)c1ccc(Br)cc1	none (no result: G9a block, BAZ2B inh, Sfp PPTase inh)
CC(=O)N1CCC2(CC1)CCN(c1ccc(-c3ccccc3)cc1)CC2	Sfp PPTase inh 56µM (no result: BAZ2B inh, JMJD2A Tudor inh, HP1b binding inh)
Cc1ccc(Oc2ccc(C(=O)NCc3ccncc3)cc2)cc1	none
CCOc1ccc(CNC(=O)c2ccc3c(c2)N(Cc2ccccc2)CCS3)cc1	none (no result: Sfp PPTase inh)
O=C(Nc1ccc2nc(SCc3ccccc3)sc2c1)c1ccccc1F	none (no result: Sfp PPTase inh)
CCOc1cc(NC(=S)NCCCN2CCOCC2)c(OCC)cc1NC(=O)C(C)C	G9a block inconclusive, Sfp PPTase inh inconclusive
CC(C)CC1=NN(C(=O)c2cccnc2)C(O)(C(F)(F)F)C1 (centres undefined)	none
CCOC(=O)c1c(N)sc(C)c1-c1ccccc1	G9a block 18µM, Sfp PPTase inh 35µM (no result: BAZ2B inh, JMJD2A Tudor inh, HP1b binding inh)
N/C(COc1ncn(-c2ccccc2)n1)=N\S(=O)(=O)c1ccc(Cl)cc1Cl	none (no result: G9a block)
Brc1cccc(OCCSc2ncccn2)c1	JMJD2A Tudor inh inconclusive
C=C(C)CSc1cc(C)c(C#N)c2nc3ccccc3n12	G9a block 1.4µM, Sfp PPTase inh 32µM
CN(C)C(=O)c1ccc(-c2cc[nH]c(=O)c2N)cc1	none (no result: G9a block, BAZ2B inh, Sfp PPTase inh, HP1b binding inh)
COc1cc(C(C)=O)ccc1OCC(O)CNCC(O)c1ccccc1 (centres undefined)	BAZ2B inh 56µM, JMJD2A Tudor inh 28µM, HP1b binding inh inconclusive
O=C(O)c1ccccc1SC1CC(=O)N(c2ccc3c(c2)OCO3)C1=O (centres undefined)	G9a block 1.58µM, Sfp PPTase inh 50.1µM
COc1ccc(-c2noc(CCC(=O)N3CCN(c4ccc(Br)cc4)CC3)n2)cc1	none (no result: G9a block, BAZ2B inh, Sfp PPTase inh)
CC1(c2ccc3ccccc3c2)NC(=O)N(CC(=O)N2CCN(Cc3ccccc3)CC2)C1=O (centres undefined)	none (no result: Sfp PPTase inh)
CC(C)=N/N=C1\NC(=O)C(C)S1 (centres undefined)	none
Cc1ccc(C(=O)O)cc1-c1ccc(C=C2C(=O)c3ccccc3C2=O)o1	G9a block 18µM, BAZ2B inh 50µM, JMJD2A Tudor inh inconclusive, HP1b binding inh 40µM
Cc1nc2ccccc2n1S(=O)(=O)c1ccc(F)cc1	none
CCOc1ccc2nc(-c3ccccc3)[nH]c2c1	G9a block inconclusive
Nc1c(C(=O)NCCc2ccccc2)sc2nc(N3CCOCC3)c3c(c12)CCCC3	G9a block 16µM, Sfp PPTase inh 22µM
COc1ccc(N(CC(=O)NCc2ccccc2)S(=O)(=O)c2c(C)noc2C)cc1	none
CCOC(=O)C1CCN(c2cc(C)nc3cc(-c4cccc(F)c4)nn23)CC1	none
O=C(CSc1n[nH]c(-c2ccccc2)n1)NC(=O)NCc1ccco1	G9a block 50µM, BAZ2B inh inconclusive
COc1ccc(/C=N/n2cnc3c([nH]c4ccc(F)cc43)c2=O)cc1CSc1ccccn1	none
Cn1cccc1C1CCCN1CC(=O)Nc1c(Cl)cc(Cl)cc1Cl (centres undefined)	none (no result: G9a block, BAZ2B inh, Sfp PPTase inh)
Cc1cccc(N(CC(=O)NCc2ccccc2)C(=O)Cn2nnc(-c3ccc(C)o3)n2)c1	none
COc1ccccc1CCNC(=O)CCSc1nc(-c2ccco2)cc(C(F)(F)F)n1	Sfp PPTase inh 56µM

Compound activity from PubChem BioAssay.
